# Assay results taken from the supplement of paper PMC6555819.
# Assays:
# Experiment in all cases: PBM binding z-score (relative to random genomic background probes); higher = stronger binding; sequences stand for … in GC…GCGATTGACAGCGTAGAATGAAGG
# [1] = system: FXR:RXRa (NR concentration 270 nM, RXRa partner concentration 90 nM)
# Procedure, shortened: (§1)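 Custom Agilent 4×180K protein-binding microarrays carried double-stranded probes, each with a 34-nt variable region. These regions held direct-repeat seeds, single-nucleotide variants, half-site ablations and random human genomic background sequences. Ligand-free nuclear receptor dimers were incubated on the arrays for 1 h, antibodies against each partner (one per run) detected binding, and scanned fluorescence was regression-normalized. Binding z-scores take the random background probes as reference.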
# [2] = system: LXRa:RXRa (NR concentration 270 nM, RXRa partner concentration 90 nM)
# Procedure, shortened: as §1
# [3] = system: LXRa homodimer (NR concentration 270 nM)
# Procedure, shortened: as §1
# [4] = system: LXRb:RXRa (NR concentration 270 nM, RXRa partner concentration 90 nM)
# Procedure, shortened: as §1
# [5] = system: LXRb homodimer (NR concentration 270 nM)
# Procedure, shortened: as §1
# [6] = system: PPARa:RXRa (NR concentration 270 nM, RXRa partner concentration 90 nM)
# Procedure, shortened: as §1
# [7] = system: PPARg:RXRa (NR concentration 180 nM, RXRa partner concentration 90 nM)
# Procedure, shortened: as §1
# [8] = system: PPARg:RXRa 270nM:90nM, anti-RXR (NR concentration 270 nM, RXRa partner concentration 90 nM)
# Procedure, shortened: as §1
# [9] = system: PPARg:RXRa 30nM:10nM, anti-RXR (NR concentration 30 nM, RXRa partner concentration 10 nM)
# Procedure, shortened: as §1
# [10] = system: PPARg:RXRa 90nM:30nM, anti-RXR (NR concentration 90 nM, RXRa partner concentration 30 nM)
# Procedure, shortened: as §1
# [11] = system: PPARg:RXRa DBDmut IVT, anti-RXR (DBD mutation: RXRa K156A/R161A, NR concentration 270 nM, RXRa partner concentration 90 nM)
# Procedure, shortened: as §1
# [12] = system: PPARg:RXRa IVT, anti-PPARg (NR concentration 270 nM, RXRa partner concentration 90 nM)
# Procedure, shortened: as §1
# [13] = system: PPARg DBDmut:RXRa IVT, anti-PPARg (DBD mutation: PPARg1 K132A/R137A, NR concentration 270 nM, RXRa partner concentration 90 nM)
# Procedure, shortened: as §1
# [14] = system: PPARg DBDmut IVT, anti-PPARg (DBD mutation: PPARg1 K132A/R137A, NR concentration 270 nM)
# Procedure, shortened: as §1
# [15] = system: PPARg homodimer (NR concentration 180 nM)
# Procedure, shortened: as §1
# [16] = system: PXR:RXRa (NR concentration 270 nM, RXRa partner concentration 90 nM)
# Procedure, shortened: as §1
# [17] = system: PXR homodimer (NR concentration 270 nM)
# Procedure, shortened: as §1
# [18] = system: RARa:RXR (NR concentration 270 nM, RXRa partner concentration 90 nM)
# Procedure, shortened: as §1
# [19] = system: RARa homodimer (NR concentration 270 nM)
# Procedure, shortened: as §1
# [20] = system: RARb:RXRa (NR concentration 270 nM, RXRa partner concentration 90 nM)
# Procedure, shortened: as §1
Sequence,PBM binding z-score [1],PBM binding z-score [2],PBM binding z-score [3],PBM binding z-score [4],PBM binding z-score [5],PBM binding z-score [6],PBM binding z-score [7],PBM binding z-score [8],PBM binding z-score [9],PBM binding z-score [10],PBM binding z-score [11],PBM binding z-score [12],PBM binding z-score [13],PBM binding z-score [14],PBM binding z-score [15],PBM binding z-score [16],PBM binding z-score [17],PBM binding z-score [18],PBM binding z-score [19],PBM binding z-score [20]
ATCGAAAGGTCGTGGGGTGAGTATACAGAAAGGC,6.2,4.88,0.955,4.76,2.35,5.78,5.25,5.38,2.16,3.9,1.35,2.93,1.62,1.78,2.39,4.24,1.2,4.98,2.03,4.47
TAGCCTAGGTCATGCGGGCCACTATAGTGTCGGC,4.19,3.36,0.309,1.86,-0.164,3.55,2.41,2.65,0.295,1.5,1.87,3.38,-0.194,0.594,1.72,1.69,-0.634,2.72,0.388,3.69
TCGGCTAGGTCAACGATGGTCAGCTAATCTGCTA,3.23,2.31,-0.307,1.72,-0.717,3.14,1.75,2.37,1.62,2.03,3.13,3.06,-0.836,-0.603,1.19,1.58,-0.468,2.04,-0.329,3.97
CGTACGAGGGCATGAGTTGATAGCAAATGCCGAT,0.342,0.419,-0.557,0.284,-0.608,1.23,1.11,1.07,0.157,0.878,1.2,1.22,-0.964,-0.327,0.331,0.557,0.0171,0.533,-0.662,2.01
GCTGCTAGGTCAACGGATGGTCAGCTAAAGCTCG,3.29,2.35,-0.22,1.34,-0.253,3.2,2.58,2.83,0.601,2.06,4.91,3.99,0.0458,-0.872,1.84,1.21,-0.834,2.51,-0.435,4.19
GCATATAGGTAATACAAGGTGATAGTCCGATTGT,1.42,0.97,0.0526,-0.116,-0.184,0.93,1.32,0.737,0.438,0.536,4.05,2.84,1.05,1.46,0.142,0.0575,-0.157,0.688,0.359,-0.103
ATCGAAAGGACGAAGGTGAGTATACCCACCCGAA,-0.0229,0.0207,-0.291,-0.347,-0.118,-0.0423,1.05,0.837,0.489,0.641,-0.74,0.283,-0.404,-0.244,0.0409,0.00854,-0.3,-0.0536,0.0942,1.17
TCATATAGGTAAACAGGTGTAAGTCCGTAAGTTA,0.827,0.785,-0.0064,0.69,-0.189,1.41,1.35,2.56,3.79,3.09,3.98,2.97,1.63,0.913,1.12,0.63,0.672,0.946,1.32,0.512
GCTTACGGGTCATAGGTTATAGCATGAATAGAAT,5.98,4.32,0.326,4.2,0.262,5.87,9.25,7.94,6.8,8.53,3.9,5.19,2.06,1.56,2.24,3.94,0.0944,5.79,0.0988,3.51
CGAACTAGGTCATTGACAGGACGGTGAATAGTAA,4.57,2.37,0.115,1.47,-0.0948,4.67,7.41,6.31,3.36,5.61,8.29,8.22,1.89,0.528,0.985,1.12,-0.168,1.81,0.0523,3.63
TCTCCGAGGACACGAAGGTCAGAGCTTTCCAGAG,1.91,0.842,0.15,0.919,-0.353,2.09,0.489,1.61,2.34,2,1.19,1.32,-0.386,-0.524,1.23,2.1,1.31,2.06,-0.358,3.54
GCTTACGTGTCAAAGGTTATAGCATGAATAGAAT,3.42,3.02,-0.0204,2.94,-0.0977,5.34,9.21,8.05,7.61,9.07,1.72,3.96,0.407,0.944,3.44,2.98,-0.204,4.56,0.318,2.14
GCAGACAGGTGAAAGGCAGGTAACTCAGGGTGGC,0.0647,0.0817,-0.103,-0.00398,-0.276,0.899,0.826,0.901,-0.278,0.391,0.331,0.821,-0.179,-1.25,0.447,-0.081,-0.0558,0.332,0.233,0.812
CATACAGCGTCAGCTAGGCCAGAGTAGGGACGGC,-0.554,-0.839,-0.547,-1.42,-0.647,-1.05,0.332,-0.936,-0.344,-0.884,-0.164,-0.272,-0.28,0.0344,-0.557,-1.3,-0.659,-0.799,-0.655,-0.287
CGAACTAGGTCAGAACAGGACAGTGTAGGATGAT,1.59,0.807,-0.126,0.58,-0.539,3.33,5.09,4.48,1.85,3.29,7.44,7.53,3.18,2.19,1.06,0.998,0.228,0.95,0.229,3.07
AGAAAGAGGTTACCAAAGATCAGGGAAACGCTTG,2.31,6.51,-0.18,3.65,0.0945,3.37,2.1,2.36,0.802,1.77,1.97,1.94,0.516,0.104,0.75,1.82,-0.238,2.63,0.245,2.62
ATCTCTAGGTAACAAGTTCAGTGCAAGAGAGGAC,0.558,0.749,0.739,0.611,0.89,1.5,1.32,1.86,0.692,1.45,3.44,2.92,1.24,1.13,1.36,1.87,2.67,0.985,1.05,1.69
TCAAGTAGGTTACCAATGGGGCATTCAGCTTTCT,0.176,1.6,-0.145,1.17,-0.449,2.16,2.1,2.92,3.34,3.02,6.09,5.24,0.706,-0.182,0.999,0.326,-0.278,0.518,0.134,1.27
GCTTGTAGATAAAGGTTAAGAAAGACTAAGCTAA,0.528,2.06,0.00551,1.54,-0.409,2.29,1.41,2.24,0.494,1.88,-0.151,0.466,0.79,-0.0657,0.422,0.774,-0.193,1.62,0.598,1.66
CCTTACGGGTCGAGGTTATAGCACGGGTGGTACG,1.26,1.27,-0.211,0.916,-0.417,2.42,0.822,1.01,-0.146,0.242,-0.517,0.508,-0.109,-1.51,1.53,1.11,0.209,1.61,-0.219,1.97
CGAACTAGGTCAATGACAGTGAATCTCCGCACGC,3.48,2.25,0.283,1.56,-0.147,4.35,6.92,5.8,2.99,5.2,7.95,7.88,1.44,0.0144,1.11,1.01,0.0387,1.71,0.201,3.68
TCATATAGGTGAAGGTGAAAGTCGAACGATATGA,0.452,0.703,-0.543,0.713,-0.39,3.24,5.02,5.16,4.73,4.96,6,6.13,1.24,0.938,0.35,0.448,0.0381,1.08,0.38,1.88
TCTTATAGATCAACAGGAGGTTAAGAAAGATCGA,0.826,1.6,0.457,1.36,0.165,1.6,0.533,2.08,3.48,2.93,2.24,0.332,0.51,0.867,0.452,0.958,0.0264,1.46,0.64,0.877
ATCTCTAGGTAAAGAAAGTTCAGTGAATGCAAAT,0.762,4.7,1.94,1.58,0.904,1.38,0.409,0.933,0.542,0.768,2,1.69,1.32,0.83,1.41,2.68,1.68,1.42,1.41,1.82
GTACCTAGGTGAATAGGTCGTTGATGAGTAGGCG,0.327,0.577,-0.19,0.185,-0.886,1.93,1.83,2.16,0.782,1.89,2.96,3.55,-0.531,-0.303,0.221,0.327,-0.195,1.03,0.134,1.15
ACTAACGGGTCAACGAGGTTATAGCACGCGTATA,6.32,4.49,0.715,3.82,0.313,5.19,4.64,4.34,1.48,2.98,1.94,3.19,1.38,1.31,2.63,4.96,2.39,5.01,0.559,3.91
TCCAGTAGGTTAGTCGGGGCATTCAGCCAACATA,0.407,0.471,0.422,0.794,-0.477,1.38,0.45,2.08,2.7,2.41,3.62,3.02,-0.197,-0.452,0.925,0.439,0.18,0.346,0.0406,0.79
CCTATTGGGCCATTCAGAGGTCATTGATCATATG,3,4.68,6.08,4.04,0.58,3.65,1.17,2.6,0.568,1.77,2.6,2.48,0.246,0.228,1.37,4.71,2.54,4.7,0.541,3.28
CCTACTGGTCCAAAGGTCATTGATTCCAATGCTC,4.78,5.17,4.86,5.02,1.52,5.67,9.11,9.11,7.82,9.09,1.53,4.41,0.302,0.567,3.79,5.35,2.05,5.46,1.48,4.42
